Each structure is given as a SMILES string. The panel holds about 83,000 compounds, 20% with a hit somewhere; the sample as a whole holds those more often.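 Results are percent growth after 48 hours of single-concentration exposure. 100 means growth as in untreated cells, lower positive values show inhibition; negative values down to -100 show cell death.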 Unmarked numbers belong to inactive results. The source made the active and inactive calls. How the source made its calls: active means growth percent below 10; inactive means the rest.

Test systems include SK-MEL-2 melanoma; EKVX NSCLC; SN12C renal; UO-31 renal; TK-10 renal; CAKI-1 renal; A498 renal; CCRF-CEM leukemia; MOLT-4 leukemia; SR leukemia; RPMI-8226 leukemia; OVCAR-8 ovarian; OVCAR-5 ovarian; OVCAR-4 ovarian; SK-OV-3 ovarian; IGROV1 ovarian; OVCAR-3 ovarian; HS 578T breast; NCI/ADR-RES ovarian; ACHN renal.
What all share (assay): NCI-60 one-dose screen, 48 h (100 = growth as untreated, 0 = no growth, -100 = all killed)
Holding throughout (conditions): 10 µM unless noted

Consider `FC(F)(F)c1ccc(-c2cn3nc(-c4c[nH]c5ccc(Br)cc45)sc3n2)cc1`, for which the growth in the assay on SK-MEL-2 melanoma is 97.8%; with EKVX NSCLC, 68.9%; in the assay on SN12C renal, 93.9%; with UO-31 renal, 68.8%; with TK-10 renal, 112%; with CAKI-1 renal it was 61.4%. For the same compound, the growth in the assay with A498 renal was 113%; with CCRF-CEM leukemia, 95%; in the assay with MOLT-4 leukemia, 87.6%; with SR leukemia, 85.9%; in the assay with RPMI-8226 leukemia, 107%; with OVCAR-8 ovarian, 105%. Moreover, the growth is 95.5% in the assay with OVCAR-5 ovarian; 102% with OVCAR-4 ovarian; 92.7% in the assay with SK-OV-3 ovarian; 73.2% with IGROV1 ovarian; 107% in the assay with OVCAR-3 ovarian; 89.1% in the assay on HS 578T breast. In addition, in the assay on NCI/ADR-RES ovarian, the growth was 96%.

With `CCNC(=O)Oc1ccc(/C(=C(\C)c2ccc(Cl)cc2)c2ccc(OCCN(CC)CC)cc2)cc1`, the growth with SK-MEL-2 melanoma was 38.1%; with EKVX NSCLC, 60.1%; in the assay with SN12C renal it was 66.1%; in the assay with UO-31 renal, 25.8%; with TK-10 renal, 80.4%; in the assay on ACHN renal, 71.3%. Moreover, the growth with A498 renal was 85.5%; with CCRF-CEM leukemia, 16.4%; with MOLT-4 leukemia it was 7.99% (active); in the assay with SR leukemia, -26.8% (active); in the assay with RPMI-8226 leukemia it was -11.4% (active); with OVCAR-8 ovarian, 64.8%. Further, the growth with OVCAR-5 ovarian was 85.9%; with OVCAR-4 ovarian, 40.5%; in the assay with SK-OV-3 ovarian, 61.5%; with IGROV1 ovarian, 49.2%; in the assay on OVCAR-3 ovarian, 53.9%; in the assay with HS 578T breast, 47.1%. Moreover, in the assay on NCI/ADR-RES ovarian, the growth was 57.3%.

Take `CC1C(/C=N/Nc2ccccc2)C(C#N)(C#N)C1(C#N)C#N` (stereo not given): the growth in the assay on SK-MEL-2 melanoma was 85.2%; in the assay with EKVX NSCLC, 71.8%; in the assay with SN12C renal, 86.5%; with UO-31 renal, 52%; in the assay on TK-10 renal, 130%; in the assay with ACHN renal, 44.4%. Also, the growth in the assay with A498 renal is 99.9%; with CCRF-CEM leukemia, 58%; with MOLT-4 leukemia, 67%; in the assay on SR leukemia it was 46.6%; with RPMI-8226 leukemia it was 82%; with OVCAR-8 ovarian, 85.6%. Besides, the growth with OVCAR-5 ovarian is 87.3%; in the assay with OVCAR-4 ovarian it was 76.1%; in the assay on SK-OV-3 ovarian it was 95.7%; in the assay with IGROV1 ovarian, 56.3%; with OVCAR-3 ovarian it was 86.2%; in the assay with HS 578T breast it was 87.2%. For the same compound, the growth in the assay on NCI/ADR-RES ovarian is 65.1%.

For the compound `O=C1Nc2ccc(Br)cc2C12Oc1ccccc1C1CC(c3ccc(F)cc3)=NN12` (stereo not given), the growth in the assay with SK-MEL-2 melanoma was 98.1%; in the assay with EKVX NSCLC, 85.5%; in the assay with SN12C renal, 93.3%; with UO-31 renal, 65.6%; with TK-10 renal, 121%; in the assay on CAKI-1 renal, 78.7%. Further, the growth in the assay with A498 renal is 102%; in the assay on CCRF-CEM leukemia it was 91%; in the assay on MOLT-4 leukemia, 74.8%; in the assay with SR leukemia, 87.1%; in the assay on RPMI-8226 leukemia it was 84%; with OVCAR-8 ovarian it was 93.7%. The growth in the assay on OVCAR-5 ovarian was 111%; with OVCAR-4 ovarian, 85.5%; in the assay with SK-OV-3 ovarian it was 102%; in the assay with IGROV1 ovarian, 72.8%; with OVCAR-3 ovarian it was 96.3%; in the assay with HS 578T breast, 89.1%. In the assay on NCI/ADR-RES ovarian, the growth was 97.3%.

With `Cc1cc2nc3[nH]c4ccccc4c3nc2cc1C`, the growth with SK-MEL-2 melanoma was 104%; in the assay with EKVX NSCLC, 79.3%; in the assay with SN12C renal, 83.4%; in the assay with UO-31 renal it was 68.4%; in the assay on TK-10 renal, 107%; in the assay with ACHN renal it was 91.9%. Further, the growth with A498 renal is 121%; in the assay on CCRF-CEM leukemia it was 76.2%; in the assay with MOLT-4 leukemia, 89.7%; in the assay on SR leukemia it was 14.2%; with OVCAR-8 ovarian, 62.3%; in the assay with OVCAR-5 ovarian, 102%. For the same compound, the growth with OVCAR-4 ovarian was 82.8%; in the assay with SK-OV-3 ovarian, 86.2%; in the assay with IGROV1 ovarian, -6.27% (active); in the assay on OVCAR-3 ovarian, 92%; with HS 578T breast, 1.63% (active); in the assay on NCI/ADR-RES ovarian, 78.9%.

As for `N#Cc1nnn(-c2ccc(S(N)(=O)=O)cc2)c1NC(=O)CCl`, the growth in the assay with SK-MEL-2 melanoma was 106%; in the assay with EKVX NSCLC, 91.4%; in the assay with SN12C renal, 88.3%; in the assay on UO-31 renal it was 86.5%; in the assay on TK-10 renal, 96.4%; in the assay with ACHN renal, 108%. Further, the growth with A498 renal was 91.5%; in the assay with CCRF-CEM leukemia, 88.8%; in the assay with MOLT-4 leukemia, 92.4%; in the assay on RPMI-8226 leukemia it was 91.4%; with OVCAR-8 ovarian, 101%; in the assay on OVCAR-5 ovarian it was 96.6%. The growth is 103% in the assay with OVCAR-4 ovarian; 96.6% with SK-OV-3 ovarian; 104% in the assay with IGROV1 ovarian; 106% in the assay with OVCAR-3 ovarian; 0.129% (active) in the assay on HS 578T breast; 102% in the assay on NCI/ADR-RES ovarian.

As to `O=c1ccccc(-c2ccc(Br)cc2)c1O`, the growth is 12% in the assay on SK-MEL-2 melanoma; 6.92% (active) with EKVX NSCLC; 6.62% (active) with SN12C renal; -10.6% (active) in the assay on UO-31 renal; 21.5% in the assay on TK-10 renal; 6.35% (active) with ACHN renal. Besides, the growth in the assay with A498 renal was 31.7%; with CCRF-CEM leukemia it was 3.29% (active); in the assay on MOLT-4 leukemia it was 5.09% (active); in the assay on SR leukemia it was 4.69% (active); with RPMI-8226 leukemia, 9.5% (active); in the assay with OVCAR-8 ovarian, 13%. For the same compound, the growth is 54.9% in the assay with OVCAR-5 ovarian; 30% with OVCAR-4 ovarian; 19.7% with SK-OV-3 ovarian; 12.4% in the assay on IGROV1 ovarian; 25.8% with OVCAR-3 ovarian; 51.8% with HS 578T breast. Also, the growth with NCI/ADR-RES ovarian was 7.78% (active).

On to `COc1ccc2cc(-c3nn(-c4ccc(C(=O)O)cc4)cc3CO)ccc2c1`, for which the growth in the assay on SK-MEL-2 melanoma was 83.2%; in the assay on EKVX NSCLC, 90.7%; with SN12C renal it was 106%; in the assay on UO-31 renal it was 86.6%; in the assay on TK-10 renal, 104%; in the assay with ACHN renal, 104%. The growth in the assay on A498 renal is 94.5%; in the assay with CCRF-CEM leukemia, 102%; in the assay on MOLT-4 leukemia it was 84.7%; in the assay with SR leukemia, 90.8%; with RPMI-8226 leukemia, 95.1%; in the assay on OVCAR-8 ovarian, 101%. The growth is 100% in the assay on OVCAR-5 ovarian; 106% with OVCAR-4 ovarian; 107% in the assay with SK-OV-3 ovarian; 99.2% in the assay on IGROV1 ovarian; 93.5% in the assay with OVCAR-3 ovarian; 97.3% in the assay on HS 578T breast. Further, the growth in the assay on NCI/ADR-RES ovarian was 99.8%.

For the origin of these results see PubChem BioAssay (NCI).
